PubChem BioAssay AID1578 (Sanford-Burnham Center for Chemical Genomics, 2009)
The whole screen tested about 290,000 compounds, of which about 3,000 (1%) were called active. This is one part of a sample in which actives are shown more often than they occur. Values without a mark were called inactive. Rule as the data show it: active = inhibition mostly above about 36% (no sharp cut-off); inactive = mostly below about 34%.

Experiment: inhibition of NOD1-driven NF-kB reporter – cell-based, luminescence, uHTS, primary screen (AID 1578);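 also: HEK-293T reporter cells stimulated with the NOD1 agonist gamma-tri-DAP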
Details: NOD1-driven NF-kB luciferase reporter cells, at 4 µM, stronger effect = higher value

Structure (SMILES)	inhibition
COc1ccc(-c2cc(C3CC3)nc3sc(C#N)c(N)c23)cc1	7.9%
CNC(=S)NNC(=O)c1sc2cc(C(F)(F)F)cnc2c1-c1ccccn1	-34.8%
COc1cccc(CN2CCNC(=O)C2CC(=O)N(C)C2CCCCC2)c1 (stereo unspecified)	-1.2%
O=S(=O)(/N=C(/Nc1ccccn1)c1ccccc1)c1ccccc1	5.7%
O=C1NC(=S)S/C1=C/c1ccc(N2CCOCC2)o1	27.5%
COC(=O)/C(=C\c1ccc(O)cc1)c1nc2ccccc2[nH]1	-44.4%
O=[N+]([O-])c1cc(/C=N/n2c(-c3cccnc3)n[nH]c2=S)ccc1Cl	-11.7%
Cc1ccc(/C=N/N(C)C2=NS(=O)(=O)c3ccccc32)cc1	5%
COC(=O)c1ccc(CN2C(=O)NC3(CCC(C)CC3)C2=O)cc1 (stereo unspecified)	-51.8%
COC(=O)c1c(N)sc(Cc2ccccc2)c1C	-28.7%
Cc1[nH]c2ccccc2c(=O)c1C(=O)/C=C/c1ccccc1	79.7% (active)
CCCCn1c(NC(=O)c2ccccc2Cl)c(C#N)c2nc3ccccc3nc21	20%
Cc1ccc2[nH]c3c(=O)n(Cc4ccco4)cnc3c2c1	1.2%
CC(=O)NCC(=O)OC(C)C(=O)Nc1ccc(C(C)=O)cc1 (stereo unspecified)	-17.4%
COc1cc(/C=C(\C#N)C(=O)NC2CCCCC2C)ccc1OS(=O)(=O)c1ccc(C)cc1 (stereo unspecified)	75.9% (active)
O=C(Nc1ccc(Cn2cccn2)cc1)c1ccc(COc2ccccc2Br)cc1	60.2%
NC(=O)CSc1nnc(CNc2cccc(Cl)c2)n1CCc1ccccc1	-6.6%
O=C(/C=C/Nc1ccc(Br)cc1F)c1ccco1	53.7% (active)
Cc1cc(C(=O)COC(=O)c2ccc(O)cc2)c(C)n1Cc1ccco1	-37.3%
CCOC(=O)c1c(NC(=O)CSc2nnc(C)c(=O)[nH]2)sc(C)c1-c1ccc(C)cc1	43.1% (active)
Cc1ccc(Cn2ccnc2SCC(=O)NC2CCCC2)cc1	51.4% (active)

Structure (SMILES)	inhibition
CC(C)(C)c1cc(NC(=O)Nc2ccc(Br)cc2Cl)no1	-19.7%
Cc1cccc(OCC(=O)Nc2nc3ccc([N+](=O)[O-])cc3s2)c1	55.9%
NNC(=O)CCN1CCN(Cc2ccccc2)CC1	45.4% (active)
O=C(N/N=C/c1ccc(OCc2ccccc2)cc1)c1ccncc1	-35.1%
Cc1ccc(C(=O)N2CCCC(N3CCN(c4cccc(C(F)(F)F)c4)CC3)C2)s1 (stereo unspecified)	-29.8%
O=C(CCCn1c(=O)[nH]c2ccccc2c1=O)Nc1ccc(F)cc1	-2.3%
CC(C)(C)c1ccc(C(=O)N/N=C/c2cccc(Cl)c2)cc1	72.3% (active)
CCn1ccnc1[C@@H]1C[C@H]2CN(c3ccccc3OC)C(=O)[C@]23CCCN13	-22.3%
CCOc1cc2[nH]c(=O)n(CCCN3CCCC3=O)c(=O)c2cc1OCC	0.4%
COc1ccc(C(=O)NNC(=S)NC(=O)c2ccc(Br)o2)cc1OC	37.6% (active)
CC(=O)c1cnc2nc(SCc3ccccc3)nn2c1C	-36%
CC(=O)Nc1ccc(C2=NNC(=Nc3ccc(S(=O)(=O)N4CCOCC4)cc3)SC2)cc1	-12.4%
CN1CCN(c2nc3ccccc3nc2C(C#N)S(=O)(=O)c2ccccc2)CC1 (stereo unspecified)	-5.2%
COc1ccccc1-n1cnc2sc(-c3ccccc3)cc2c1=O	30.1%
O=C(C1COc2ccccc2O1)N1CCc2ccccc2C1 (stereo unspecified)	45.7% (active)
CC12CC(NC(=O)N1c1cccc(C(=O)N3CCN(c4ccccn4)CC3)c1)c1ccccc1O2 (stereo unspecified)	-1.9%
Cc1cc(C(=O)COC(=O)c2ccc(Br)o2)c(C)n1Cc1ccco1	-24.2%
CCNC(=S)N/N=C1\C(=O)c2cccc3cccc1c23	47.8%
O=C1NN(c2ccccc2)C(=O)/C1=C/c1ccc(-c2ccc(C(=O)O)cc2)o1	-32%
COCCN1C(=O)c2ccccc2C(C(=O)N2CCN(c3ccccn3)CC2)C1c1ccc(F)cc1 (stereo unspecified)	13.2%
COCCNC(=O)/C(C#N)=C/c1ccc(O)c([N+](=O)[O-])c1	-50.1%

Structure (SMILES)	inhibition
N#Cc1ccccc1NC(=O)COC(=O)c1ccc(F)cc1F	2.3%
CCS(=O)(=O)n1nc(-c2ccccc2)nc1NCc1ccco1	-33.3%
COC(=O)CNC(c1ccccc1)c1cc(Br)ccc1NC(=O)CCN1CCOCC1 (stereo unspecified)	35.8%
CC(=O)Nc1nc(-c2ccccc2)c(-c2ccccc2)o1	-5.3%
COc1ccc(S(=O)(=O)N2CCC(NC(=O)c3cccc(F)c3)CC2)cc1	-7.7%
Cc1cc(NC(=O)C(C)SCC(=O)N(C)CC(=O)Nc2ccc(Br)cc2C)no1 (stereo unspecified)	-22.8%
CC(C)Cn1c(=O)c(C(=O)Nc2cnccn2)c(O)c2ccccc21	0.1%
O=C(CCSc1ccccc1)NCCSCc1ccccc1	-33.8%
Cc1ccc(N/N=C(/Sc2nnnn2-c2ccccc2)C(=O)c2ccccc2)cc1	-42.4%
Cc1cc(C2=NNC(=NCCc3ccccc3)SC2)c(C)n1CC1CCCO1 (stereo unspecified)	-23%
COc1ccc(OC)c(NC(=O)c2nnn(Cc3ccccc3C)c2N)c1	-33.8%
CCCOc1cccc(C2C(C(=O)c3ccco3)=C(O)C(=O)N2c2nnc(C)s2)c1 (stereo unspecified)	-7.8%
COC(=O)C1Cc2ccccc2CN1C(=O)CCl (stereo unspecified)	39.2%
O=C(C[n+]1cc(-c2ccc(F)cc2)n2c1CCC2)Nc1nc(-c2ccc(F)cc2)cs1	11.7%
CSCCC(NC(=O)c1cccc(C)c1)C(=O)Nc1sccc1C(N)=O (stereo unspecified)	68.6% (active)
COc1cccc(COc2ccccc2C2Nc3ccc(Br)cc3C(=O)N2NC(=O)c2ccncc2)c1 (stereo unspecified)	9.7%
O=C1c2ccc(Oc3ccc([N+](=O)[O-])cc3)cc2C(=O)N1CCO	-16.9%
CC(=O)N(C(C)=O)S(=O)(=O)c1ccc(N=NN2CCOCC2)cc1	-25.7%
O=C(OCc1ccc(Cl)cc1)c1cccnc1Cl	-33%
